Results: the supplement of paper PMC6805474

Experiments:
[1] = test system: Schistosoma mansoni schistosomula (LE); assay: XTT viability relative to DMSO control; higher = more viable (less active); details: 72 h; 10 µM
Experimental: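 XTT/PMS was then added for a further 24 h (72 h total) and A450 was read. % viability = (sample - heat-killed control)/(DMSO control - heat-killed control) x 100, from duplicate wells in two independent experiments.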

[2] = test system: Schistosoma mansoni schistosomula (NMRI); assay: phenotypic severity score (0-4); higher = more antischistosomal effect, active = 2 or more; details: 10 µM
[3] = test system: Schistosoma mansoni schistosomula (Liberian); assay: drug effect (1 - score/DMSO control score) (fraction); higher = more antischistosomal effect, active = 0.5 or more; extreme values may be limits of the assay; details: 10 µM
Summary of the method: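 Liberian-strain Schistosoma mansoni schistosomula, mechanically transformed from cercariae and pre-incubated at least 12 h, were exposed in duplicate (50 per well, flat-bottom 96-well plates) to 10 µM compound in Medium 199 with 5% FCS at 37 °C, 5% CO2, with 0.1% DMSO control wells. Wells were scored visually (10×) at 24, 48 and 72 h on a quarter-point scale from 3 (normal) to 0 (dead). Drug effect was derived from the mean test-well score relative to the mean DMSO-control score. Negative values were set to zero, and plates were valid only if control wells averaged at least 2.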
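For phenotypic severity score (0-4) in this document: visual microscopic scoring of shape, motility and density changes versus 0.5% DMSO solvent controls, one point per descriptor, degeneracy or death scored 4, mean of duplicate wells.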

Structure (SMILES)	XTT viability [1] [%]	phenotypic severity score ([2]; 24 h)	phenotypic severity score ([2]; 48 h)	phenotypic severity score ([2]; 72 h)	drug effect ([3]; 24 h)	drug effect ([3]; 48 h)	drug effect ([3]; 72 h)
O=C(Nc1nnc(-c2ccc(Cl)cc2)o1)c1cccc(C(F)(F)F)c1	-9.98	0 (inactive)	4 (active)	4 (active)	0.0909 (inactive)	0.25 (inactive)	0.945 (active)
COc1cc(C2=NCCN2)ccc1-n1cc(-c2cccc(C3=NCCN3)c2)nn1	77.2	1 (inactive)	0 (inactive)	0 (inactive)	0.243 (inactive)	0.278 (inactive)	0.5 (active)
Cc1cc(NC(=O)c2ccc(S(=O)(=O)N(Cc3ccccc3)C(C)C)cc2)no1	106	1 (inactive)	0 (inactive)	0 (inactive)	0.135 (inactive)	0.444 (inactive)	0.25 (inactive)
CC(C)n1ncc2c(C(=O)NCC(c3cccs3)N3CCOCC3)cc(-c3ccccc3)nc21 (stereo not drawn)	71.6	2 (active)	0 (inactive)	1 (inactive)	0.273 (inactive)	0.5 (active)	0.4 (inactive)
CCc1ccc(C(NCc2nc(N)nc(N(C)C)n2)C(C)C)cc1 (stereo not drawn)	99.2	0 (inactive)	0 (inactive)	0 (inactive)	< 0 (inactive)	< 0 (inactive)	0.111 (inactive)
CNC(=O)C1Cc2ccccc2N1C(=O)Cc1ccc(F)cc1 (stereo not drawn)	84.2	0 (inactive)	0 (inactive)	0 (inactive)	0.227 (inactive)	0.2 (inactive)	0.236 (inactive)
FC(F)(F)c1nnc2ccc(Cl)nn12	84	1 (inactive)	0 (inactive)	0 (inactive)	0.2 (inactive)	0.189 (inactive)	0.333 (inactive)
CCOC(=O)c1cc(-c2csc(Nc3c(C)cc(C)cc3C)n2)on1	95.6	1 (inactive)	1 (inactive)	0 (inactive)	0.182 (inactive)	0.3 (inactive)	0.291 (inactive)
C[C@H](c1ccc2c(c1)CCCC2)N(C)c1ncc2c(N)nc(N)nc2n1	39.1	0 (inactive)	0 (inactive)	0 (inactive)	0.2 (inactive)	0.278 (inactive)	0.438 (inactive)
CCc1cc(=O)n(C)c(SC(C)C(=O)Nc2ccc(F)cc2)n1 (stereo not drawn)	115	0 (inactive)	0 (inactive)	1 (inactive)	0.135 (inactive)	0.111 (inactive)	< 0 (inactive)
CC(Oc1cccc(Cl)c1)C(=O)Nc1ccc2oc(-c3ccncc3)nc2c1 (stereo not drawn)	109	1 (inactive)	0 (inactive)	0 (inactive)	0.318 (inactive)	0.45 (inactive)	0.564 (active)
COc1nc2ccc(Br)cc2cc1[C@@H](c1ccccc1)[C@@](O)(CCN(C)C)c1cccc2ccccc12	7.23	2 (active)	4 (active)	4 (active)	0.318 (inactive)	0.8 (active)	0.945 (active)
CC(=O)NC[C@H]1CN(c2ccc(N3CCSCC3)c(F)c2)C(=O)O1	145	0 (inactive)	0 (inactive)	0 (inactive)	0.136 (inactive)	0.2 (inactive)	0.236 (inactive)
Cc1cc(C)n2nc(C(=O)Nc3cc(C(F)(F)F)ccc3N3CCOCC3)nc2n1	73.3	0 (inactive)	0 (inactive)	0 (inactive)	0.05 (inactive)	0.135 (inactive)	0.222 (inactive)
NC(=O)c1cc(Br)ccc1OCCOc1ccccc1	110	1 (inactive)	1 (inactive)	2 (active)	< 0 (inactive)	< 0 (inactive)	< 0 (inactive)
O=C(Nc1ccc2c(c1)B(O)OC2)c1ccccc1C(F)(F)F	71.1	0 (inactive)	0 (inactive)	0 (inactive)	0.1 (inactive)	0.0556 (inactive)	0.167 (inactive)
COc1cccc(CC(=O)N2CCC(n3c(C)nc4ccc(F)cc43)CC2)c1	116	1 (inactive)	1 (inactive)	1 (inactive)	0.1 (inactive)	0.405 (inactive)	0.394 (inactive)
O=C(C1CCN(c2nnc(-n3cccc3)s2)CC1)N1CCC(Cc2ccccc2)CC1	103	1 (inactive)	1 (inactive)	0 (inactive)	0.0526 (inactive)	0.111 (inactive)	< 0 (inactive)
CCN(CC)S(=O)(=O)c1ccc(C(=O)Nc2cc(C)nn2-c2nc(C)c(C)c(=O)[nH]2)cc1	80.6	0 (inactive)	0 (inactive)	0 (inactive)	0.1 (inactive)	< 0 (inactive)	< 0 (inactive)
